We go through 16 compounds from PubChem BioAssay.

For assay [1], the system named is Plasmodium falciparum Sir2 (PF13_0152, Sir2A). The assay is described as follows: Plasmodium falciparum Sir2A binding compounds – biochemical, small-molecule microarray, 635 nm fluorescence, primary screen (AID 1098).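 Further: score merges spot fluorescence intensity with its signal-to-noise ratio.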 Particulars: fluorescence 635 nm, higher = more signal.
A short description of assay [2]: probe aDKK1 binding to arrayed compounds – biochemical, biotinylated probe, 635/667 nm fluorescence, primary screen (AID 1099).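 Further: score merges 667nm spot fluorescence with signal to noise across triplicate slides; reference of the scale not given here.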 To be noted: small-molecule microarray, higher = more signal.
Assay [3] is described as follows: probe aCHRDL2 binding to arrayed compounds – biochemical, biotinylated probe, 635/667 nm fluorescence, primary screen (AID 1100). Particulars: small-molecule microarray, higher = more signal.
A short description of assay [4]: change in splice reporter luminescence, either direction, cell-based, HEK293, spliceosome inhibition project, primary screen (AID 1101).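 Further: HEK293 cells carrying a splicing-competent luciferase reporter gene; test concentration not given here.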 To be noted: HEK293 splicing luciferase reporter, 24 h, higher = more signal, called active from +8 up or from −8 down. A general note: A reporter such as luciferase makes a cellular process visible.
In assay [5] the target is Fibroblast growth factor 10 (Homo sapiens) (UniProt O15520). The assay is described as follows: compounds binding fibroblast growth factor 10 – biochemical, small-molecule microarray, 635 nm fluorescence, primary screen (AID 1102). To be noted: FGF10 binding, fluorescence 635 nm, higher = more signal.
Assay [6] deals with glycogen synthase kinase-3 (GSK3A per assay name; protocol says GSK3B). Kind of assay: compounds binding glycogen synthase kinase-3 – biochemical, small-molecule microarray, 635 nm fluorescence, GSK3A, primary screen (AID 1103). Further: the record names both GSK3A and GSK3B. Particulars: fluorescence 635 nm, higher = more signal.
Assay [7] has as its target Epidermal growth factor receptor (Homo sapiens) (UniProt P00533). Kind of assay: compounds binding epidermal growth factor receptor – biochemical, small-molecule microarray, 635 nm fluorescence, primary screen (AID 1104).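 Further: score merges 667 nm emission intensity with spot signal to noise over triplicate slides.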 To be noted: EGFR binding, higher = more signal.
Assay [8] has as its target Follistatin-related protein 3 (Homo sapiens) (UniProt O95633). The assay is described as follows: compounds binding follistatin-related protein 3 – biochemical, small-molecule microarray, 635 nm fluorescence, primary screen (AID 1105).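 Further: score merges emission near 667 nm and signal to noise per printed spot across three slides.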 Particulars: FSTL3 binding, higher = more signal.
Assay [9] has as its target Dickkopf-related protein 1 (Homo sapiens) (UniProt O94907). The assay is described as follows: small molecules binding DKK1 protein – biochemical, small-molecule microarray, 635 nm fluorescence scan, primary screen (AID 1106).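 Further: score merges emission near 667 nm with signal to noise over three replicate slides.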 Particulars: higher = more signal.
The subject of assay [10] is Inhibin beta A chain (activin A). The assay is described as follows: small molecules binding activin A – biochemical, small-molecule microarray, 635 nm fluorescence scan, primary screen (AID 1107).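 Further: mouse activin A protein probed at 4.33 µg/mL on printed slides; score merges bound-protein fluorescence near 667 nm with spot signal-to-noise.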 To be noted: INHBA, higher = more signal.

Active and inactive are the calls of the source.

Sequence of Follistatin-related protein 3 (Homo sapiens) (O95633 whole entry, looked up): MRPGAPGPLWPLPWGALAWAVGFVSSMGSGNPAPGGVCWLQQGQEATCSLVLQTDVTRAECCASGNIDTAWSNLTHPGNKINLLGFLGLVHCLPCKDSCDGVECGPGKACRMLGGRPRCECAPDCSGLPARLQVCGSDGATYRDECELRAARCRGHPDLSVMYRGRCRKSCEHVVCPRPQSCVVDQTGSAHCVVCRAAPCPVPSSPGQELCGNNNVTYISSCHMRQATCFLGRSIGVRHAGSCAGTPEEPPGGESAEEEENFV
Sequence of Fibroblast growth factor 10 (Homo sapiens) (O15520 whole entry, looked up): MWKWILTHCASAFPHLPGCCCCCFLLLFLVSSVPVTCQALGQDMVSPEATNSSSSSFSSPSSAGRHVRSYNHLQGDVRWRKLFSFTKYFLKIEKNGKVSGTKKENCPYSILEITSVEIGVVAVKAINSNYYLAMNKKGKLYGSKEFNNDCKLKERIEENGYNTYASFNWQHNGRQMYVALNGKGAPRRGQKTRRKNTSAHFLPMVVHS
Sequence of Epidermal growth factor receptor (Homo sapiens) (P00533 whole entry, looked up): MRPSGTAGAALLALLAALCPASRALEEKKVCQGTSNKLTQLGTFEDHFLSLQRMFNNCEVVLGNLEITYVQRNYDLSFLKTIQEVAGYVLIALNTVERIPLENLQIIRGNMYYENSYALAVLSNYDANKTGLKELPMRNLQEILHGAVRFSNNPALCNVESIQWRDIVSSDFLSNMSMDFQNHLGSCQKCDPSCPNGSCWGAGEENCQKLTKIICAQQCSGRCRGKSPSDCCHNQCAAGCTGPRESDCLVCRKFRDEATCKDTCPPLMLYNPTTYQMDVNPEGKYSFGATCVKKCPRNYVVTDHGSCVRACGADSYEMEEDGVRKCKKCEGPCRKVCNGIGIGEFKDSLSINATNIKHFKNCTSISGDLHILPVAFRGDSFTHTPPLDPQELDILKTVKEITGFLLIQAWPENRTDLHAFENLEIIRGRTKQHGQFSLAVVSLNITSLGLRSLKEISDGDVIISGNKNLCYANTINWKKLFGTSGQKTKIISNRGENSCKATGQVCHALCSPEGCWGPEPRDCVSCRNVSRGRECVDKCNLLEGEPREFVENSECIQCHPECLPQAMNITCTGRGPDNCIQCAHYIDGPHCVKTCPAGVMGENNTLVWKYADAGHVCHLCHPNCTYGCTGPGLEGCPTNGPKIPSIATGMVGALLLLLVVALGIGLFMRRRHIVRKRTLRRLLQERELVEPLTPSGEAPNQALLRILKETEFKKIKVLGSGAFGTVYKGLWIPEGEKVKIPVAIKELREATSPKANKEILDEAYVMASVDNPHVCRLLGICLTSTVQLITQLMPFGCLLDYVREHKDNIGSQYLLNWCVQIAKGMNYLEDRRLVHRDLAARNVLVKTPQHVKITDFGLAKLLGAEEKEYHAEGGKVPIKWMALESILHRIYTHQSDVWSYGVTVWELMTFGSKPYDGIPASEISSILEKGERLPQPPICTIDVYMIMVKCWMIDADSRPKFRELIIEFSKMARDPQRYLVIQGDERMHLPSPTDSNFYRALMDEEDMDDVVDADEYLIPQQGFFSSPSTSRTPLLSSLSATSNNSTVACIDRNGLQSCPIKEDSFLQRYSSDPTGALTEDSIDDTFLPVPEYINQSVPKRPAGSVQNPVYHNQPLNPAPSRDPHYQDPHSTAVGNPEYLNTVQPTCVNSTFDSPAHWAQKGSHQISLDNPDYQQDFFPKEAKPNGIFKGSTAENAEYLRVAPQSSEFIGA
Sequence of Dickkopf-related protein 1 (Homo sapiens) (O94907 whole entry, looked up): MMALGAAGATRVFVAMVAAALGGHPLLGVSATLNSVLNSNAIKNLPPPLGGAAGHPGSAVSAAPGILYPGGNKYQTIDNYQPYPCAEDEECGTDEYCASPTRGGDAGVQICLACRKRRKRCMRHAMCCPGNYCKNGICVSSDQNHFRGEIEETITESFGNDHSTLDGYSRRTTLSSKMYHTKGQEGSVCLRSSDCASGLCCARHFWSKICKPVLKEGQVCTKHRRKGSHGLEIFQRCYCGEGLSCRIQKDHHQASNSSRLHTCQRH

For the compound `CC(C)C[C@H]1NC(=O)[C@@]23C(=O)N[C@@H](Cc4ccccc4)C2[C@H](C)[C@@]2(C)O[C@H]2C3/C=C/C/C=C\CNC(=O)[C@@H]2CCCN2C1=O` (stereo not given in full), the composite z-score in assay [1] was 0.903; in assay [2], -0.244; in [3], -0.575; in assay [5], 0.815; in assay [6] it was 0.47; in assay [7] it was 0.139. Besides, the results for the composite z-score in [8], in assay [9] and in assay [10] were 0.572, 0.668 and 0.918, respectively. The z-score in assay [4] is 0.091 (inactive).
For `C=CC[C@@]12N=C(c3ccc(OCCCO)cc3)O[C@@H]1c1ccccc1N(Cc1ccccc1)C2=O`, the composite z-score in assay [1] is 1.55; in assay [2], 1.36; in assay [3], 1.08; in assay [5], 1.26; in assay [6], 1.34; in assay [7], 0.657. Moreover, the composite z-score came to 1.48 in assay [8], 0.904 in assay [9] and 1.12 in [10]. For the same compound, the z-score in [4] is -1.37 (inactive).
As for `CN(C)C(=O)[C@]1(Cc2ccccc2)N=C(c2ccc(OCCCO)cc2)O[C@@H]1c1ccccc1`, the composite z-score is 0.747 in [1]; 0.129 in assay [2]; 0.624 in assay [3]; 1.13 in assay [5]; 1.29 in assay [6]; -0.515 in assay [7]. Moreover, the composite z-score was 0.289 in assay [8], -0.698 in assay [9] and 0.231 in [10]. The z-score in [4] was -0.012 (inactive).
As to `C=CCC(OC(C)=O)[C@@H]1[C@@H](N(Cc2cccc3ccccc23)C(=O)c2ccc(C)cc2)c2cc(OCCCO)ccc2N1C(=O)c1ccc2ccccc2n1` (stereo not given in full), the composite z-score in assay [1] was 0.206; in [2] it was -0.16; in assay [3], 0.322; in assay [5], 0.0635; in [6], 0.104; in assay [7], 0.386. The composite z-score came to 0.29 in [8], 0.145 in [9] and 0.863 in assay [10]. Further, the z-score in [4] was -1.47 (inactive).
With `CC(C)C[C@@H]1NC(=O)[C@H]2C[C@@H](C(=O)NCCCCCCNC(=O)CS)[C@@H](c3ccc(O)cc3)N2C1=O`, the composite z-score in assay [1] was 1.47; in assay [2], -0.0603; in assay [3] it was -0.121; in assay [5], 1.13; in [6], 1.25; in assay [7], 1.08. The composite z-score in assay [8] is 1.03; in assay [9], 0.868; in assay [10], -1.17. The z-score in assay [4] is -0.0594 (inactive).
`COCCOC(=O)N1C(=O)[C@@]2(c3cc(C#CCNC(N)=O)ccc31)[C@H](C(=O)NC[C@H](O)c1ccccc1)[C@H]1C(=O)O[C@H](c3ccccc3)[C@H](c3ccccc3)N1[C@@H]2c1ccc(OCCO)cc1`: the composite z-score in [1] amounted to 1.44; in assay [2], 0.398; in assay [3], 0.782; in [5], 0.872; in [6], 0.939; in assay [7] it was 0.565. Further, the composite z-score in assay [8] is 0.898; in assay [9], 0.301; in [10], 0.649. Moreover, in [4], the z-score is -0.204 (inactive).
With `C=CC[C@]1(C(=O)OC)N=C(c2ccc(OCCCO)cc2)O[C@H]1c1ccccc1N=[N+]=[N-]`, the composite z-score came to 1.54 in [1]; 1.21 in assay [2]; 0.865 in [3]; 1.25 in assay [5]; 1.31 in [6]; 1.19 in assay [7]. Moreover, the composite z-score in [8] was 1.37; in assay [9] it was 1.26; in assay [10], 0.826. For the same compound, in assay [4], the z-score is -1.4 (inactive).
Consider `C=CC[C@@]1(C(=O)N(C)C)N=C(c2ccc(OCCCO)cc2)O[C@@H]1c1ccccc1`, for which the composite z-score in assay [1] was 1.72; in [2] it was 0.595; in assay [3], 0.959; in assay [5] it was 1.4; in assay [6], 1.01; in assay [7] it was -0.644. Further, the results for the composite z-score in assay [8], in assay [9] and in [10] were -0.583, -0.217 and 1.17, respectively. The z-score in assay [4] was -0.69 (inactive).
Consider `CCOC(=O)C[C@H]1[C@H](OC(=O)c2ccc(-c3ccccc3)cc2)[C@@H](NC(=O)c2ccc3ccccc3c2)c2cc(OCCCO)ccc2N1C(=O)c1ccccc1`, for which the composite z-score in assay [1] is 0.34; in [2], -0.393; in [3], 0.211; in [5], 1.28; in [6], 0.972; in assay [7] it was 0.514. Besides, the composite z-score in assay [8] is 0.341; in [9] it was -0.149; in assay [10], -0.121. Further, the z-score in assay [4] is 0.173 (inactive).
As to `C=CCOC(=O)[C@H]1[C@@H]2C(=O)O[C@@H](c3ccccc3)[C@@H](c3ccccc3)N2[C@@H](c2ccc(OCCOC(=O)[C@@H]3C[C@@H]4C(=O)N[C@@H](CC(C)C)C(=O)N4[C@@H]3c3ccc(O)cc3)cc2)[C@]12C(=O)Nc1ccc(I)cc12`, the composite z-score in assay [1] was 1.09; in [2], 0.0615; in assay [3] it was -0.0756; in [5], 0.649; in [6], 1.13; in assay [7] it was 0.993. For the same compound, the composite z-score in [8] was 0.644; in assay [9], 0.928; in assay [10] it was -0.0053. Also, in [4], the z-score is -1.41 (inactive).
`CN(C)C(=O)[C@@]1(CCS(=O)(=O)c2ccccc2)N=C(c2ccc(OCCCO)cc2)O[C@H]1c1ccccc1N=[N+]=[N-]`: the composite z-score in assay [1] stood at 1.44; in assay [2], 0.466; in assay [3], 0.817; in [5], 1.36; in assay [6], 1.29; in assay [7] it was 0.193. The composite z-score was 1.03 in assay [8], -0.0735 in [9] and 0.786 in [10]. For the same compound, in assay [4], the z-score was -0.445 (inactive).
Regarding `CCOC(=O)C1=C(C(=O)OCC)N(S(=O)(=O)CC[Si](C)(C)C)[C@H](c2ccccc2)CC1`, the composite z-score in assay [1] came out at 0.461; in [2], 0.879; in [3], 0.845; in assay [5] it was 0.8; in assay [6], 1; in assay [7] it was 0.313. Moreover, the values for the composite z-score in [8], in assay [9] and in [10] were 0.971, -0.111 and 0.955, respectively. Also, the z-score in assay [4] was 0.37 (inactive).
Consider `CCCCN1CC=CC23O[C@@H]4C=CCOC(=O)[C@@H]4[C@H]2C(=O)N(C(CO)C(C)C)[C@@H]3C1=O` (stereo not given in full), for which the composite z-score is -0.662 in [1]; -0.353 in [2]; -0.476 in assay [3]; -0.372 in [5]; -0.13 in assay [6]; -0.759 in assay [7]. The composite z-score came to 0.0236 in [8], 0.185 in [9] and 0.843 in assay [10]. Also, in assay [4], the z-score was -0.116 (inactive).
On to `COc1ccc([Si](C)(C)[C@H]2[C@H](CCn3cc([C@H](O)c4ccccc4)nn3)O[C@@]3(C(=O)N(c4ccccc4)c4ccccc43)[C@@H]2C)cc1`, for which the composite z-score was 0.459 in [1]; -0.125 in assay [2]; 0.0759 in assay [3]; 0.355 in [5]; -0.44 in assay [6]; -0.166 in assay [7]. Further, the composite z-score in assay [8] was 0.34; in assay [9] it was -0.0331; in assay [10], -0.168. Moreover, in assay [4], the z-score is -0.299 (inactive).
As for `CCCC[C@H]1OB(O)C[C@H]2C1=C(COC)C[C@H]1C(=O)C=CC(=O)[C@H]12`, the composite z-score in assay [1] was 0.351; in assay [2], -0.177; in assay [3], -0.461; in [5], 0.6; in assay [6], 0.385; in assay [7] it was 0.645. Further, the composite z-score was 1.07 in assay [8], 0.717 in assay [9] and 1.21 in assay [10]. Further, the z-score in assay [4] is 0.635 (inactive).
Turning to `[N-]=[N+]=NCc1ccccc1C[C@]1(C(=O)N2CCOCC2)N=C(c2ccc(OCCCO)cc2)O[C@H]1c1ccccc1CN=[N+]=[N-]`, the composite z-score was 1.33 in assay [1]; 1.42 in [2]; 1.39 in assay [3]; 1.39 in assay [5]; 0.935 in assay [6]; -0.134 in assay [7]. Besides, the composite z-score in assay [8] is 0.217; in [9] it was -0.275; in assay [10] it was 1.43. The z-score in [4] is -1.2 (inactive).
